Some test systems named below: NCI-H23 lung; NCI-H226 lung; NCI-H322M lung; HOP-62 NSCLC; HOP-92 NSCLC; NCI-H522 lung; A549/ATCC NSCLC; 786-0 renal; DU-145 prostate; K-562 leukemia; MALME-3M melanoma; MDA-MB-231 breast; RXF 393 renal; SF-268 CNS; SF-295 CNS; SF-539 CNS; UACC-257 melanoma; M14 melanoma; COLO 205 colon.
Test in all cases: NCI-60 one-dose screen, 48 h (100 = growth as untreated, 0 = no growth, -100 = all killed)
What all share (conditions): 10 µM unless noted

SMILES strings stand for the structures. The panel holds about 83,000 compounds, 20% with a hit somewhere; the sample as a whole holds those more often.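 The endpoint reported here, percent growth, reads 100 for growth as untreated, 0 for no net growth and -100 for all cells dead.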 Unmarked numbers belong to inactive results. Calls of active or inactive are those of the source. The calls were made as follows: active = growth percent below 10; inactive = the rest.

As to `CCCCNCC(=O)Nc1ccc(C(=O)OCC)cc1`, the growth with NCI-H23 lung is 105%; with NCI-H226 lung it was 89.8%; with NCI-H322M lung, 105%; in the test on HOP-62 NSCLC, 98.7%; with HOP-92 NSCLC, 79.6%; with NCI-H522 lung, 69.1%. The growth in the test with A549/ATCC NSCLC was 95.3%; in the test on 786-0 renal it was 99.6%; in the test with DU-145 prostate it was 114%; in the test with K-562 leukemia, 92.4%; in the test on MALME-3M melanoma it was 106%; in the test with MDA-MB-231 breast, 103%. Also, the growth in the test with RXF 393 renal was 110%; in the test with SF-268 CNS, 104%; in the test on SF-295 CNS, 99.4%; in the test on SF-539 CNS, 105%; in the test with UACC-257 melanoma it was 103%; in the test with M14 melanoma, 97.3%.

Turning to `COc1c(C)cnc(CSc2nc(-c3ccc(C)cc3)cn2-c2ccc(Cl)cc2)c1C`, the growth with NCI-H23 lung was 97%; in the test on NCI-H226 lung it was 102%; in the test on NCI-H322M lung, 80.9%; with HOP-62 NSCLC, 89.5%; in the test with HOP-92 NSCLC it was 103%; in the test on NCI-H522 lung, 55.9%. The growth is 88.6% in the test on A549/ATCC NSCLC; 95.3% with 786-0 renal; 96% in the test on COLO 205 colon; 107% with DU-145 prostate; 93.4% in the test on MALME-3M melanoma; 88.5% in the test on MDA-MB-231 breast. Also, the growth was 108% with RXF 393 renal; 99.6% in the test on SF-268 CNS; 110% in the test with SF-295 CNS; 105% in the test with SF-539 CNS; 91.5% with UACC-257 melanoma.

For the compound `CCCCOc1ccc(NC(=O)n2nc(N=NN(C)C)c3ccc(Cl)cc32)cc1`, the growth in the test with NCI-H23 lung is 94.2%; in the test on NCI-H226 lung, 96.3%; with NCI-H322M lung it was 99.4%; in the test on HOP-62 NSCLC it was 88.3%; in the test with HOP-92 NSCLC, 93%; with NCI-H522 lung it was 90.1%. Further, the growth is 111% in the test on A549/ATCC NSCLC; 109% in the test on 786-0 renal; 106% in the test on DU-145 prostate; 93.7% with K-562 leukemia; 122% in the test with MALME-3M melanoma; 104% in the test with MDA-MB-231 breast. In addition, the growth is 112% in the test on RXF 393 renal; 102% in the test on SF-268 CNS; 101% in the test on SF-295 CNS; 104% in the test on SF-539 CNS; 125% in the test on UACC-257 melanoma; 89.4% in the test on M14 melanoma.

As for `CC1(C)C(=O)/C(=C\c2cccnc2)C[C@]2(C)[C@H]3CC=C4[C@@H]5C[C@@](C)(C(=O)O)CC[C@]5(C)CC[C@@]4(C)[C@]3(C)CC[C@@H]12`, the growth is 102% with NCI-H23 lung; 92.9% in the test with NCI-H226 lung; 93.1% in the test with NCI-H322M lung; 96.6% in the test on HOP-62 NSCLC; 88.9% in the test with HOP-92 NSCLC; 87.1% in the test with NCI-H522 lung. For the same compound, the growth in the test with A549/ATCC NSCLC was 78.8%; in the test on 786-0 renal, 101%; with DU-145 prostate, 104%; with K-562 leukemia, 80.7%; in the test on MALME-3M melanoma, 126%; in the test with MDA-MB-231 breast, 101%. In addition, the growth was 92.2% in the test on RXF 393 renal; 98.9% in the test with SF-268 CNS; 93.9% with SF-295 CNS; 101% with SF-539 CNS; 87.7% in the test on UACC-257 melanoma; 100% in the test on M14 melanoma.

Take `CC(=O)Nc1ccc2c(c1)Cc1c(F)cccc1-2`: the growth with NCI-H23 lung is 94.9%; with NCI-H226 lung, 89.4%; in the test with NCI-H322M lung, 112%; in the test with HOP-62 NSCLC it was 116%; in the test with HOP-92 NSCLC, 89%; with NCI-H522 lung, 89%. Besides, the growth with A549/ATCC NSCLC is 92%; with 786-0 renal it was 115%; in the test with DU-145 prostate, 102%; with K-562 leukemia, 120%; with MALME-3M melanoma, 130%; in the test with MDA-MB-231 breast, 101%. Further, the growth was 99% in the test with RXF 393 renal; 83.7% in the test on SF-268 CNS; 109% in the test with SF-295 CNS; 99.4% in the test with SF-539 CNS; 110% with UACC-257 melanoma; 119% in the test with M14 melanoma.

Turning to `C[C@@H](C[C@H](CCOCc1cccnc1)c1ccccc1)c1cc2ccccc2o1`, the growth in the test on NCI-H23 lung was 90.7%; in the test on NCI-H226 lung, 80.2%; in the test on NCI-H322M lung, 90.5%; with HOP-62 NSCLC it was 81.8%; in the test with HOP-92 NSCLC it was 84.9%; in the test on NCI-H522 lung, 78.2%. The growth was 90.2% with A549/ATCC NSCLC; 93.8% in the test on 786-0 renal; 98.7% in the test on DU-145 prostate; 81.5% with K-562 leukemia; 95.5% in the test with MALME-3M melanoma; 98.1% in the test with MDA-MB-231 breast. The growth in the test with RXF 393 renal was 92.8%; with SF-268 CNS it was 89.3%; in the test on SF-295 CNS, 97.6%; with SF-539 CNS it was 98.8%; with UACC-257 melanoma, 94%; in the test on M14 melanoma it was 92.8%.

With `C=C1C(=O)O[C@H]2[C@H]1CC/C(Cn1cc(CNCCc3c[nH]c4ccccc34)nn1)=C\CC[C@@]1(C)O[C@@H]21`, the growth was 95% in the test with NCI-H23 lung; 101% with NCI-H226 lung; 86.8% with NCI-H322M lung; 86.3% in the test with HOP-62 NSCLC; 61.6% with HOP-92 NSCLC; 3.17% (active) with NCI-H522 lung. Besides, the growth in the test with A549/ATCC NSCLC is 95.7%; with 786-0 renal, 99.1%; in the test with DU-145 prostate it was 104%; in the test with K-562 leukemia it was 32%; in the test on MALME-3M melanoma, 76%; in the test with MDA-MB-231 breast, 92.4%. Further, the growth in the test on RXF 393 renal was 85.4%; with SF-268 CNS, 95.8%; with SF-295 CNS, 102%; in the test with SF-539 CNS, 81.1%; in the test on UACC-257 melanoma, 77.4%; with M14 melanoma, 84.3%.

Take `CCC(=O)OC1=C(C)SC2=NC(c3ccc(Cl)c(Cl)c3)=CC(c3cc(OC)c(OC)c(OC)c3)N21` (stereo not given): the growth with NCI-H23 lung was 98.5%; with NCI-H226 lung, 95%; in the test on NCI-H322M lung, 97.4%; with HOP-62 NSCLC, 95.9%; in the test on HOP-92 NSCLC it was 67.9%; in the test on NCI-H522 lung it was 97.8%. Further, the growth with A549/ATCC NSCLC was 105%; in the test on 786-0 renal it was 104%; with DU-145 prostate it was 114%; in the test with K-562 leukemia it was 103%; in the test with MALME-3M melanoma, 104%; with MDA-MB-231 breast it was 90.2%. Also, the growth was 91% in the test on RXF 393 renal; 102% with SF-268 CNS; 94.8% in the test on SF-295 CNS; 90.9% in the test with SF-539 CNS; 106% in the test with M14 melanoma.

With `O=C1NC(=S)S/C1=C\N1N=C(c2ccc(Cl)cc2)CC1c1ccc(F)cc1` (stereo not given), the growth with NCI-H23 lung was 91.3%; in the test on NCI-H226 lung, 83.9%; with NCI-H322M lung, 99.1%; with HOP-62 NSCLC, 103%; with HOP-92 NSCLC, 104%; in the test with NCI-H522 lung, 76.1%. Also, the growth with A549/ATCC NSCLC is 84.1%; with 786-0 renal, 94%; with DU-145 prostate it was 98.5%; in the test on K-562 leukemia, 59.8%; with MALME-3M melanoma, 83.7%; in the test on MDA-MB-231 breast it was 80.9%. Moreover, the growth in the test on RXF 393 renal was 73.8%; in the test on SF-268 CNS, 85.9%; with SF-295 CNS it was 92.4%; in the test with SF-539 CNS, 89.5%; in the test with UACC-257 melanoma, 107%; with M14 melanoma it was 87.7%.

Values taken from PubChem BioAssay (NCI).
